Data as given in PubChem BioAssay (Tox21).
Where “and” joins values, the source holds several entries; their conditions need not be identical. Equal values may be shown once. Records with an inconclusive call do not appear. A call without a number means that no potency is given here. Calls of active or inactive are those of the source. Calls come from the whole dose curve; as a rule, active = well fitted cell-killing curve with a large enough effect in the repeat runs; inconclusive = weak or mixed curves, or effect the other way; inactive = flat fitted curve, though single readings scatter.

Legend:
[1] = cAMP Responsive Elements (CRE) small molecule antagonists, cell-based qHTS assay: qHTS cell viability counter screen (AID 2060913); note: nearly all actives have a fitted effect of over 40% in size
Method in brief: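 CRE-bla HEK293T cells (2,000/well, 18 h) given compound plus NKH477 0.25 uM final for 3 h at 37C; viability counter-screen by CellTiter-Glo luminescence in same wells after 30 min.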

[2] = cAMP Responsive Elements (CRE) small molecule agonists, cell-based qHTS assay: qHTS cell viability counter screen (AID 2060914);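 note: viability read after 3 h of compound exposure; nearly all actives have a fitted effect of over 50% in size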
Method in brief: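 HEK 293T CRE-bla; DMEM + 10% dialyzed FBS, 25 mM HEPES; 18 h pre-incubation; compound 3 h, 37 °C/5% CO2; CellTiter-Glo added after reporter read; luminescence after 30 min RT.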
Potency is the fitted concentration of half-maximal effect.

CCCCN(CCCCO)N=O
Potency [1]: inactive | Potency [2]: inactive

CCC(C)n1c(=O)[nH]c(C)c(Br)c1=O (centres undefined)
Potency [1]: inactive | Potency [2]: inactive

CS(=O)(=O)NC(=O)c1cc(Oc2ccc(C(F)(F)F)cc2Cl)ccc1[N+](=O)[O-]
Potency [1]: inactive | Potency [2]: inactive

CC(Cl)(Cl)[N+](=O)[O-]
Potency [1]: inactive | Potency [2]: inactive

C=CCCC#N
Potency [1]: inactive | Potency [2]: inactive

CCOC(=O)NC(=S)Nc1ccccc1NC(=S)NC(=O)OCC
Potency [1]: inactive | Potency [2]: inactive

C=CC(=O)OCC(C)C
Potency [1]: inactive | Potency [2]: inactive

O=S(=O)(O)C(F)(F)C(F)(F)C(F)(F)C(F)(F)F
Potency [1]: inactive | Potency [2]: inactive

O=C(N/N=C/c1ccc([N+](=O)[O-])o1)c1cc([N+](=O)[O-])cc([N+](=O)[O-])c1O
Potency [1]: inactive | Potency [2]: inactive

CC(=O)c1ccc(-c2ccccc2)cc1
Potency [1]: inactive | Potency [2]: inactive

c1ccc2c(c1)CCNC2
Potency [1]: inactive | Potency [2]: inactive

N#CCc1ccccc1
Potency [1]: inactive | Potency [2]: inactive

CCCCCCCCC(=O)NCc1ccc(O)c(OC)c1
Potency [1]: inactive | Potency [2]: inactive

CCN1CCCC1CNC(=O)C(O)(c1ccccc1)c1ccccc1 (centres undefined)
Potency [1]: inactive | Potency [2]: inactive

C1CCC(NC2CCCCC2)CC1
Potency [1]: inactive | Potency [2]: inactive

O=C(Nc1ccc2[nH]ccc2c1)c1cc2cc(F)ccc2n1Cc1cccc(F)c1
Potency [1]: inactive | Potency [2]: inactive

O=[N+]([O-])c1cccc2ccccc12
Potency [1]: inactive | Potency [2]: inactive

N#CC(CCc1ccc(Cl)cc1)(Cn1cncn1)c1ccccc1 (centres undefined)
Potency [1]: inactive | Potency [2]: inactive

COC(=O)C(Cl)C(=O)OC
Potency [1]: inactive | Potency [2]: inactive

COC(=O)C1=CCCN(C)C1
Potency [1]: inactive | Potency [2]: inactive

Cc1ccc([N+](=O)[O-])[c]2c1[O][Hg]2
Potency [1]: 11.9 µM (active) | Potency [2]: 18.8 µM (active)

ClC(Cl)(Cl)c1ccccc1
Potency [1]: inactive | Potency [2]: inactive

CCC#N
Potency [1]: inactive | Potency [2]: inactive

O=S(=O)(O)O
Potency [1]: inactive | Potency [2]: inactive

Cc1cc(C(F)(C(F)(F)F)C(F)(F)F)ccc1NC(=O)c1cccc(I)c1C(=O)NC(C)(C)CS(C)(=O)=O
Potency [1]: inactive | Potency [2]: inactive

Cc1cnc(C2=NC(C)(C(C)C)C(=O)N2)c(C(=O)O)c1 (centres undefined)
Potency [1]: inactive | Potency [2]: inactive

CCOP(=O)(OCC)Oc1cc(C)nc(C(C)C)n1
Potency [1]: inactive | Potency [2]: inactive

CCC1(c2cccc(O)c2)CCCCN(C)C1 (centres undefined)
Potency [1]: inactive | Potency [2]: inactive

CCCN(CCC)CCc1c[nH]c2ccccc12
Potency [1]: inactive | Potency [2]: inactive

O=C(O)CCCCCCNC1c2ccccc2CCc2ccccc21
Potency [1]: inactive | Potency [2]: inactive

CC(C)(c1ccccc1)c1cc(-n2nc3ccccc3n2)c(O)c(C(C)(C)c2ccccc2)c1
Potency [1]: inactive | Potency [2]: inactive

C[Si](Cn1cncn1)(c1ccc(F)cc1)c1ccc(F)cc1
Potency [1]: inactive | Potency [2]: inactive

CCNc1nc(NCC)nc(SC)n1
Potency [1]: inactive | Potency [2]: inactive

C#CCO
Potency [1]: inactive | Potency [2]: inactive

CCSC(=O)N(CC)C1CCCCC1
Potency [1]: inactive | Potency [2]: inactive

BrCC(Br)C1CCC(Br)C(Br)C1 (centres undefined)
Potency [1]: inactive | Potency [2]: inactive

CCC1(CC)C(=O)N=C(O)NC1=O
Potency [1]: inactive | Potency [2]: inactive

COP(N)(=O)SC (centres undefined)
Potency [1]: inactive | Potency [2]: inactive

CCC(C)(C)c1ccc(O)c(C(C)(C)CC)c1
Potency [1]: 27.3 µM (active) | Potency [2]: 30.3 µM (active) and 24.3 µM (active)

c1ccoc1
Potency [1]: inactive | Potency [2]: inactive

O=C1C=CC(=O)C=C1
Potency [1]: inactive | Potency [2]: inactive

COC(=O)c1ccccc1S(=O)(=O)NC(=O)Nc1nc(C)cc(C)n1
Potency [1]: inactive | Potency [2]: inactive
